Read-out in test [1]: Protein phosphatase 2A (PPP2R4), PTPA (gene 5524)
Put plainly: LTEA_HepaRG_PPP2R4: Life Technologies and Expression Analysis (LTEA) Assay for Protein phosphatase 2A (PPP2R4) using HepaRG (AID 2283522). The following applies: mRNA level, 48 h; actives raise or lower the signal. The procedure, abridged: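 HepaRG, 48 h exposure, 8-pt half-log series from 100 uM, 0.5% DMSO vehicle, duplicates. Readout: PPP2R4 mRNA, Fluidigm qRT-PCR, housekeeping-normalized. Bidirectional curve fit vs DMSO baseline.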

Read-out in test [2]: Phosphatase and tensin (PTEN), PTEN (gene 5728)
Put plainly: LTEA_HepaRG_PTEN: Life Technologies and Expression Analysis (LTEA) Assay for Phosphatase and tensin (PTEN) using HepaRG (AID 2283523). As to conditions: mRNA level, 48 h; actives raise or lower the signal. A digest of the protocol:
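Expression of PTEN is quantified in the human liver line HepaRG following two days of dosing (top concentration 100 uM, half-log dilutions, 0.5% DMSO). Values derive from bidirectional curve fitting relative to DMSO controls.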

Read-out in test [3]: solute carrier (SLC22A1), SLC22A1 (gene 6580)
Put plainly: LTEA_HepaRG_SLC22A1: Life Technologies and Expression Analysis (LTEA) Assay for solute carrier (SLC22A1) using HepaRG (AID 2283524). The following applies: mRNA level, 48 h; actives raise or lower the signal. The procedure, abridged:
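Transcript induction or suppression of SLC22A1 in human HepaRG cultures is scored after 48 h chemical treatment, with DMSO (0.5%) as baseline for bidirectional fitting. Concentrations span eight half-log points topping at 100 uM.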

Read-out in test [4]: Pyruvate Dehydrogenase Kinase 4 (PDK4), PDK4 (gene 5166)
Put plainly: LTEA_HepaRG_PDK4: Life Technologies and Expression Analysis (LTEA) Assay for Pyruvate Dehydrogenase Kinase 4 (PDK4) using HepaRG (AID 2283525). The following applies: mRNA level, 48 h; actives raise or lower the signal. A digest of the protocol: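 Eight-point, half-log concentration series (max 100 uM, 0.5% DMSO) applied to differentiated HepaRG cells for 48 h in duplicate. Endpoint: PDK4 mRNA induction or repression by qRT-PCR against DMSO baseline.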

Read-out in test [5]: NAD(P)H dehydrogenase [quinone] 1 (NQO1), NQO1 (gene 1728)
Put plainly: LTEA_HepaRG_NQO1: Life Technologies and Expression Analysis (LTEA) Assay for NAD(P)H dehydrogenase [quinone] 1 (NQO1) using HepaRG (AID 2283526). As to conditions: mRNA level, 48 h; actives raise or lower the signal. A digest of the protocol:
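qRT-PCR read-out (Fluidigm TaqMan), normalized to three housekeeping genes, after 48 h chemical exposure of HepaRG cells. Concentrations: eight points, top 100 uM, half-log steps, 0.5% DMSO vehicle. Gain or loss of signal fitted relative to DMSO.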

Read-out in test [6]: Nuclear factor erythroid 2-related factor 2 (Homo sapiens) (UniProt Q16236)
Put plainly: LTEA_HepaRG_NFE2L2: Life Technologies and Expression Analysis (LTEA) Assay for Nuclear factor erythroid 2-related factor 2 (NFE2L2) Transcription Factor using HepaRG (AID 2283527).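 Note: TaqMan qRT-PCR transcript level normalised to ACTB GAPDH and POLR2A housekeeping genes.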 The following applies: mRNA level, 48 h; actives raise or lower the signal. The procedure, abridged:
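Human liver HepaRG line treated in duplicate for 48 h with an eight-point series topping at 100 uM. Gene expression of NFE2L2 by qRT-PCR, bidirectionally fitted against the vehicle control.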

Read-out in test [7]: succinate dehydrogenase complex iron sulfur subunit B (SDHB), SDHB (gene 6390)
Put plainly: LTEA_HepaRG_SDHB: Life Technologies and Expression Analysis (LTEA) Assay for succinate dehydrogenase complex iron sulfur subunit B (SDHB) using HepaRG (AID 2283528). As to conditions: mRNA level, 48 h; actives raise or lower the signal. A digest of the protocol: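 HepaRG, 48 h exposure, 8-pt half-log series from 100 uM in 0.5% DMSO, duplicates. Readout: SDHB mRNA by Fluidigm qRT-PCR vs housekeeping genes; bidirectional fit relative to DMSO.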

Read-out in test [8]: Signal transducer and activator of transcription 3 (Homo sapiens) (UniProt P40763)
Put plainly: LTEA_HepaRG_STAT3: Life Technologies and Expression Analysis (LTEA) Assay for Signal transducer and activator of transcription (STAT3) using HepaRG (AID 2283529). As to conditions: mRNA level, 48 h; actives raise or lower the signal. The procedure, abridged: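 In this transcriptional endpoint, HepaRG cultures receive test chemicals at up to 100 uM for 48 h, tested in duplicate. STAT3 mRNA is normalized to ACTB, GAPDH and POLR2A.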

Read-out in test [9]: solute carrier (SLCO1B1), SLCO1B1 (gene 10599)
Put plainly: LTEA_HepaRG_SLCO1B1: Life Technologies and Expression Analysis (LTEA) Assay for solute carrier (SLCO1B1) using HepaRG (AID 2283530). The following applies: mRNA level, 48 h; actives raise or lower the signal. A digest of the protocol: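 SLCO1B1 transcript levels were quantified by TaqMan qRT-PCR using three housekeeping genes for normalization. This followed 48 h chemical exposure (100 uM top, half-log, 8 points, 0.5% DMSO) of HepaRG liver cells, with gain or loss fitted relative to DMSO.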

Read-out in test [10]: sulfotransferase 2A1 (SULT2A1), SULT2A1 (gene 6822)
Put plainly: LTEA_HepaRG_SULT2A1: Life Technologies and Expression Analysis (LTEA) Assay for sulfotransferase 2A1 (SULT2A1) using HepaRG (AID 2283531). As to conditions: mRNA level, 48 h; actives raise or lower the signal. A digest of the protocol: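 Expression change of SULT2A1, by qRT-PCR with three housekeeping-gene normalization, was scored bidirectionally versus DMSO. Cells: differentiated HepaRG, dosed in duplicate for 48 h across 8 points, highest 100 µM, half-log dilution, 0.5% DMSO.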

Read-out in test [11]: Transforming Growth Factor (TGFA), TGFA (gene 7039)
Put plainly: LTEA_HepaRG_TGFA: Life Technologies and Expression Analysis (LTEA) Assay for Transforming Growth Factor (TGFA) using HepaRG (AID 2283532). As to conditions: mRNA level, 48 h; actives raise or lower the signal. The procedure, abridged: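 Gene expression of TGFA was quantified by qRT-PCR after human HepaRG cells were treated for 48 h with test chemicals (eight concentrations, highest 100 uM, 0.5% DMSO). Activity in either direction was fitted relative to DMSO.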

Read-out in test [12]: Transforming Growth Factor (TGFB1), TGFB1 (gene 7040)
Put plainly: LTEA_HepaRG_TGFB1: Life Technologies and Expression Analysis (LTEA) Assay for Transforming Growth Factor (TGFB1) Transporter using HepaRG (AID 2283533). As to conditions: mRNA level, 48 h; actives raise or lower the signal. The procedure, abridged:
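TGFB1 transcript measured by qRT-PCR with normalisation to three housekeeping genes (ACTB, GAPDH, POLR2A); human HepaRG line treated in duplicate for 48 hr with an 8-point series topping at 100 uM, 0.5% DMSO vehicle, bidirectionally fitted.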

Read-out in another test: TIMP1, TIMP1 (gene 7076)
Put plainly: LTEA_HepaRG_TIMP1: Life Technologies and Expression Analysis (LTEA) Assay for TIMP1 using HepaRG (AID 2283534). The following applies: mRNA level, 48 h; actives raise or lower the signal. A digest of the protocol: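 Bidirectional change in TIMP1 transcript versus 0.5% DMSO, measured by TaqMan qRT-PCR with three housekeeping genes for normalization. HepaRG human liver cells dosed 48 h in duplicate, top concentration 100 uM with half-log dilutions.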

Read-out in test [13]: Tumor necrosis factor receptor 1 (TNFRSF1A), TNFRSF1A (gene 7132)
Put plainly: LTEA_HepaRG_TNFRSF1A: Life Technologies and Expression Analysis (LTEA) Assay for Tumor necrosis factor receptor 1 (TNFRSF1A) using HepaRG (AID 2283535). The following applies: mRNA level, 48 h; actives raise or lower the signal. The procedure, abridged: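 mRNA measured by qRT-PCR (TaqMan, Fluidigm arrays) against ACTB/GAPDH/POLR2A housekeepers after 48 h chemical exposure of HepaRG cells. Top concentration 100 uM, half-log 8-point series, duplicates; vehicle 0.5% DMSO, both fit directions.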

Read-out in test [14]: Thyroid Hormone Responsive (THRSP), THRSP (gene 7069)
Put plainly: LTEA_HepaRG_THRSP: Life Technologies and Expression Analysis (LTEA) Assay for Thyroid Hormone Responsive (THRSP) using HepaRG (AID 2283536). The following applies: mRNA level, 48 h; actives raise or lower the signal. A digest of the protocol: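 Cell model: human HepaRG, approx. 100,000 cells/well, 0.5% DMSO vehicle. Exposure lasts 48 h; phenobarbital 1 mM serves as induction positive control. Gene expression is measured by qRT-PCR against three endogenous control genes.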

Read-out in test [15]: UDP glucuronosyltransferase (UGT1A1), UGT1A1 (gene 54658)
Put plainly: LTEA_HepaRG_UGT1A1: Life Technologies and Expression Analysis (LTEA) Assay for UDP glucuronosyltransferase (UGT1A1) using HepaRG (AID 2283538). The following applies: mRNA level, 48 h; actives raise or lower the signal. A digest of the protocol:
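HepaRG, 48 h chemical exposure (top 100 uM, half-log 8-pt, 0.5% DMSO vehicle), duplicate wells; qRT-PCR (TaqMan, Fluidigm array) for UGT1A1 mRNA, housekeeping-normalized; bidirectional curve fit vs DMSO baseline.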

Read-out in test [16]: UDP glucuronosyltransferase (UGT1A6), UGT1A6 (gene 54578)
Put plainly: LTEA_HepaRG_UGT1A6: Life Technologies and Expression Analysis (LTEA) Assay for UDP glucuronosyltransferase (UGT1A6) using HepaRG (AID 2283539). The following applies: mRNA level, 48 h; actives raise or lower the signal. The procedure, abridged:
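Expression was quantified by TaqMan qRT-PCR on Fluidigm arrays with ACTB/GAPDH/POLR2A normalization and bidirectional fitting against 0.5% DMSO. HepaRG cells (~100,000/well) were treated in duplicate for 48 h at eight half-log concentrations up to 100 uM in serum-free induction medium.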

Read-out in test [17]: X-box binding protein 1 (XBP1), XBP1 (gene 7494)
Put plainly: LTEA_HepaRG_XBP1: Life Technologies and Expression Analysis (LTEA) Assay for X-box binding protein 1 (XBP1) using HepaRG (AID 2283540). As to conditions: mRNA level, 48 h; actives raise or lower the signal. The procedure, abridged: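 XBP1 transcript by qRT-PCR (housekeeping-normalized: ACTB, GAPDH, POLR2A) after 48 h chemical treatment of HepaRG cells, 8-point half-log series topping at 100 uM, vehicle 0.5% DMSO. Gain and loss of signal fitted relative to DMSO.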

Test [18] can be described thus: LTEA_HepaRG_LDH_cytotoxicity: Cytotoxicity Assessment in the Life Technologies and Expression Analysis (LTEA) Assay (AID 2283563; active = hit-call score of the fitted dose curve at least 0.9, where 1 is the maximum). The procedure, abridged:
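LDH release into culture medium read after 48 h chemical treatment of HepaRG cells. Duplicate wells, eight-point half-log series topping at 100 uM, 0.5% DMSO vehicle and baseline.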

Broadly, the AC50 is the concentration giving half of the maximal activity seen.

The structures appear in SMILES notation. Active and inactive are the calls of the source. Rule for the calls, unless noted: active = hit-call score of the fitted dose curve at least 0.9, where 1 is the maximum; inactive = score below 0.9.

Nuclear factor erythroid 2-related factor 2 (Homo sapiens), sequence (Q16236 whole entry, looked up): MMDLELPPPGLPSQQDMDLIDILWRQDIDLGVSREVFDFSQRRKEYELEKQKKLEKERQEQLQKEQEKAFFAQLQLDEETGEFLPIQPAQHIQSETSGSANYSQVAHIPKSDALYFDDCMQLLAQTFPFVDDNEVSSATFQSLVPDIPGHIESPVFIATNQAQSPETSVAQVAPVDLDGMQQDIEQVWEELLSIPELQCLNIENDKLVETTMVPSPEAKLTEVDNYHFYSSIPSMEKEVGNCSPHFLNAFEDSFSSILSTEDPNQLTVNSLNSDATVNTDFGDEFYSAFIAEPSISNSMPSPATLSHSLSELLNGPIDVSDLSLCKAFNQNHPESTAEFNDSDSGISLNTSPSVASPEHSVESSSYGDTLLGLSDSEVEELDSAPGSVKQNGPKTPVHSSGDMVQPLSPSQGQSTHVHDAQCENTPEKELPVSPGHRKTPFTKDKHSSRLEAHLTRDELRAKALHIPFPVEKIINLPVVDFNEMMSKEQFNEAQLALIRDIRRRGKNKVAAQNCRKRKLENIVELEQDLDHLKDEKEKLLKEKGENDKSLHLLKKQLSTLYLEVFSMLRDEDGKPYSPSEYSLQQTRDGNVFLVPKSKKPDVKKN
Signal transducer and activator of transcription 3 (Homo sapiens), sequence (P40763 whole entry, looked up): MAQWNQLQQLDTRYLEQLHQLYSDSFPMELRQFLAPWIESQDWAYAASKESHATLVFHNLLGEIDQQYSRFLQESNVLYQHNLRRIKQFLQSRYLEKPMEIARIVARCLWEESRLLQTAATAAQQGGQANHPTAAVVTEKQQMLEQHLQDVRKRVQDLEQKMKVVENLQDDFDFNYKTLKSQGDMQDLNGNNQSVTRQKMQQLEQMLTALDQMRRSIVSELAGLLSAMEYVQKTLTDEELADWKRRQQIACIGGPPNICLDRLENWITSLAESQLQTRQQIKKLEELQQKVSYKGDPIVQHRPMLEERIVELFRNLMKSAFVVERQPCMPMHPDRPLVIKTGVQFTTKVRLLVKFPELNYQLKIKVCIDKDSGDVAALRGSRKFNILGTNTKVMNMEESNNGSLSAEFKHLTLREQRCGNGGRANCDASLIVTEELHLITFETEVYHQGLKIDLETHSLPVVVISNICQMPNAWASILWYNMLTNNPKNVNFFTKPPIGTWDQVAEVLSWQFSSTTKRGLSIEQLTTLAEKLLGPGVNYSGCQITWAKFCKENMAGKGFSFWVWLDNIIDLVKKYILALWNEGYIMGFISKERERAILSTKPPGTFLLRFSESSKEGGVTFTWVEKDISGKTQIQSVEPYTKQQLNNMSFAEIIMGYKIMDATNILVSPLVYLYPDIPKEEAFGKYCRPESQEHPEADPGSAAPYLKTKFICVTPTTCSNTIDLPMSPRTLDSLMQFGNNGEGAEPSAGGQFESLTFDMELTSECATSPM

As for `O=c1ccc(=O)[nH][nH]1`, the result in test [1], in test [2], in test [3], in test [4], in test [5] and in test [6] was inactive. Further, the outcome in test [7], in test [8], in [9], in [10], in test [11] and in test [12] was inactive. Besides, the outcome was “inactive” in the test with TIMP1, TIMP1 (gene 7076); “inactive” in test [13]; “inactive” in test [14]; “inactive” in [15]; “inactive” in test [16]; “inactive” in test [17]. Also, in test [18], the result was inactive.

For the molecule `CCOP(=O)(SC(C)CC)N1CCSC1=O` (configuration not stated), the molecule was called inactive in [1], in [2], in test [3], in test [5], in [6] and in [7]. The outcome was “inactive” in test [8]; “inactive” in test [9]; “inactive” in test [10]; “inactive” in test [11]; “inactive” in test [12]; “inactive” in the test with TIMP1, TIMP1 (gene 7076). Besides, the outcome in test [13], in [14], in test [15], in test [16], in test [17] and in test [18] was inactive. Also, the AC50 in test [4] was 21.7 µM (active).

Turning to `CSc1nnc(C(C)(C)C)c(=O)n1N`, the outcome in [1], in test [2], in [3], in [4], in test [5] and in test [6] was inactive. Besides, the call in test [7], in test [8], in [9], in [10], in [11] and in test [12] was inactive. The outcome was “inactive” with TIMP1, TIMP1 (gene 7076); “inactive” in test [13]; “inactive” in test [14]; “inactive” in [16]; “inactive” in test [17]; “inactive” in test [18]. Further, the AC50 in test [15] was 9.92 µM (active).

The record behind these values is PubChem BioAssay (EPA / NIEHS).
